Screens from PubChem.
FAS-TE inh = FAS thioesterase domain inhibitors, primary screen, biochemical, fluorescence intensity, uHTS; Fatty acid synthase (Homo sapiens), P49327; recombinant FAS-TE, OMFH fluorogenic substrate, fluorescence endpoint; actives 0.67% (n = 360,000); inhibition, % at 15 µM; AID 602261, 2012;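 active means compounds whose normalised, plate-corrected inhibition of enzyme fluorescence in the single-dose primary screen is 50% or more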;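 further: 0% = DMSO with enzyme and 100% = substrate without enzyme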
aDG glyco up = activators of alpha-DG glycosylation, primary screen, uHTS, Pro5-aDG cells, AlphaScreen; AID 624168, 2012; alpha-DG glycosylation AlphaScreen (IIH6); 0% Pro5, 100% B10-LARGE cell signal; activation, % at 10 µM; actives 0.22% (n = 360,000);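 active means activation of at least 8% versus controls, or a plate z-score of at least 8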;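 further: Pro5 are CHO cells carrying HIG-tagged alpha-DG that lacks glycosylation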
MPTP block = mitochondrial permeability transition pore inhibitors, primary screen, biochemical, isolated mouse mitochondria, absorbance; actives 1.4% (n = 360,000); inhibition, % at 10 µM; AID 602449, 2012; Ca2+ swelling absorbance, 30 min;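 active means inhibition of 50% or more, scaled per plate between neutral and stimulator controls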;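 further: 0% = DMSO wells given calcium and 100% = 1 mM EGTA wells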
CR mimetic SO = reduction of superoxide in aged yeast, primary screen, HTS; S. cerevisiae aged cells, superoxide DHE fluorescence; active compounds read low; superoxide response (% of plate mean), % at 10 µM; actives 0.18% (n = 330,000);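 active means superoxide response under a set limit, about three screen SD below normal, cut at about 65% in these data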;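 further: yeast aged for seven days with compound at 30 °C before DHE staining; 100% = average MFI of all compound-treated wells on the plate with controls excluded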
Cardio protect = cardioprotection against H2O2-induced cell death, primary screen, uHTS, H9c2 cells, ATPLite luminescence; H9c2 cardiomyocytes, H2O2 injury protection, 2 h; protection from H2O2 cell death, % at 20 µM; actives 0.63% (n = 360,000); AID 588492, 2011;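 active means compounds giving at least 50% protection of heart cells from peroxide-induced death in the single-dose screen, raw or plate-pattern-corrected value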;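 further: 0% = DMSO wells with peroxide and 100% = DMSO wells without peroxide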
SUMO Mot1 rescue = yeast Mot1-301 growth rescue at high temperature, primary screen, SUMOylation pathway inhibitor project, S. cerevisiae, ATP luminescence, 38.5C; S. cerevisiae Mot1-301 growth rescue; percent above DMSO median, 100 means doubled; growth rescue, % at 18.8 µM; actives 1% (n = 320,000);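 active means every valid replicate shows activation above 250% relative to neutral control wells; inactive means the rest, any valid replicate at or below 250%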;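 further: OY570 slx delta 5 strain wells were the positive control but not used for scaling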
CR mimetic CP = superoxide lowering in aged yeast cells, confirmation, cherry picked compounds; shares compounds with CR mimetic SO; S. cerevisiae aging, superoxide DHE fluorescence; active compounds read low; superoxide response (% of plate), % at 10 µM; actives 1% (n = 850); AID 434994, 2010;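 active means superoxide signal below 65% of the plate average of sample wells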;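 further: cells aged with compound for 7 days at 30 degrees C before staining; 100% equals mean DHE fluorescence of all compound wells on the plate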
DHE fluor count = DHE quenching or ROS scavenging interference in aged yeast, artefact control for yeast caloric restriction mimetic project, S. cerevisiae BY4741, flow cytometry | 850 tested, under 10 active | DHE fluorescence; active compounds read low | shares compounds with CR mimetic SO | fluorescence response, % at 10 µM | AID 435000, 2010;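 active means fluorescence response below 15%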;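 further: percent of the mean fluorescence averaged over all compound wells on the plate; lower means stronger quenching of DHE signal or ROS scavenging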
Numbers without * were called inactive. Compounds with a hit are over-represented: about 3.8% of the library has one in this group of screens.

Screening COc1ccc(/C=C2\SC(=S)N(CCCC(=O)Nc3ccc(C(=O)O)cc3)C2=O)cc1OC returned FAS-TE inh -5.7, aDG glyco up -0.2, MPTP block -0.7, CR mimetic SO 63.3*, Cardio protect 7.0, SUMO Mot1 rescue -21.7, CR mimetic CP 92.6 and DHE fluor count 96.9.
S=C(NCc1ccccc1)Nc1cccc2cnccc12 was read as FAS-TE inh -0.7, aDG glyco up 1.7, MPTP block 11.7, CR mimetic SO 98.2, Cardio protect -23.7 and SUMO Mot1 rescue -12.2.
Screening CCC(C)c1ccccc1NC(=O)COC(=O)c1ccc2c(c1)S(=O)(=O)c1ccccc1C2=O (configuration not stated) returned FAS-TE inh 7.0, aDG glyco up 0.0, MPTP block -1.5, CR mimetic SO 99.1, Cardio protect 1.1 and SUMO Mot1 rescue -12.9.
`O=C(COC(=O)CNC(=O)c1cccc(OC(F)F)c1)NNC(=O)c1ccccc1` gave FAS-TE inh -9.5, aDG glyco up -0.3, MPTP block -1.3, CR mimetic SO 89.7, Cardio protect -5.2 and SUMO Mot1 rescue 12.0.
Screening O=C(NCCCCNC(=O)c1ccc(Cl)s1)c1ccc(Cl)s1 returned FAS-TE inh -2.0, aDG glyco up -0.1, MPTP block 1.7, CR mimetic SO 97.0, Cardio protect 6.9 and SUMO Mot1 rescue 225.7.
CCOC(=O)c1cnc2c(F)ccc(F)c2c1Sc1ccccc1 was read as FAS-TE inh 27.1, aDG glyco up -0.1, MPTP block 3.0, CR mimetic SO 61.6*, Cardio protect -8.5, SUMO Mot1 rescue -10.6, CR mimetic CP 86.2 and DHE fluor count 111.3.
O=C(COC(=O)c1ccccc1OC(F)F)Nc1ccc(N2CCCCC2)cc1 was read as FAS-TE inh 6.2, aDG glyco up 0.0, MPTP block -0.5, CR mimetic SO 133.4 and Cardio protect -3.0.
CCC(C)(C)NC(=O)Cc1ccc(Cl)cc1 was read as FAS-TE inh -2.5, aDG glyco up 0.5, MPTP block -0.9, CR mimetic SO 80.6, Cardio protect 5.6 and SUMO Mot1 rescue 8.3.
For CCn1c(=O)c2c(O)cc(=O)oc2c2ccccc21 the results were FAS-TE inh -8.5, aDG glyco up 0.0, MPTP block 2.0, CR mimetic SO 47.9*, Cardio protect -1.4, SUMO Mot1 rescue 18.3, CR mimetic CP 81.8 and DHE fluor count 101.3.
For CCCCNC(=O)N1CCCN(c2ccc(C#N)cn2)CC1 the results were FAS-TE inh -3.8, aDG glyco up -0.1, MPTP block -0.5, CR mimetic SO 109.5, Cardio protect -3.2 and SUMO Mot1 rescue -11.4.
Screening O=C(CN(c1ccc(F)cc1)S(=O)(=O)c1ccc2c(c1)OCCO2)NCc1ccccc1 returned FAS-TE inh 6.9, aDG glyco up 0.1, MPTP block 0.3, CR mimetic SO 91.3, Cardio protect -0.9 and SUMO Mot1 rescue 5.2.
`COc1cc(CO)c(Br)cc1OCC(=O)Nc1ccccc1C` gave FAS-TE inh -9.8, aDG glyco up 0.3, MPTP block -1.1, CR mimetic SO 63.8*, Cardio protect 8.1, SUMO Mot1 rescue -4.2, CR mimetic CP 105.1 and DHE fluor count 101.8.
Screening CC(=O)N1CCN(C(=O)c2ccc3c(c2)S(=O)(=O)c2ccccc2C3=O)CC1 returned FAS-TE inh -1.2, aDG glyco up -0.1, MPTP block -0.4, CR mimetic SO 47.1*, Cardio protect 9.1, SUMO Mot1 rescue 0.1, CR mimetic CP 95.0 and DHE fluor count 99.0.
`COc1ccc(/C=C(\NC(=O)c2ccc(C)cc2)C(=O)NCCN2CCOCC2)cc1` gave FAS-TE inh 0.1, aDG glyco up -0.1, MPTP block -0.5, CR mimetic SO 96.1, Cardio protect 8.0 and SUMO Mot1 rescue 1.0.
For CCc1nnc(NS(=O)(=O)c2ccc(NC(=S)NC(=O)/C=C/c3ccccc3)cc2)s1 the results were FAS-TE inh 27.0, aDG glyco up -0.4, MPTP block 12.5, CR mimetic SO 116.9, Cardio protect -4.2 and SUMO Mot1 rescue 151.1.
`CCOc1ccccc1C(=O)N1c2ccccc2Sc2ccccc21` gave FAS-TE inh 27.9, aDG glyco up 0.2, MPTP block -1.1, CR mimetic SO 57.2*, Cardio protect -13.3, SUMO Mot1 rescue -6.6, CR mimetic CP 85.8 and DHE fluor count 93.5.
O=C(NCCCN1CCN(c2ccccc2F)CC1)C1CCN(S(=O)(=O)c2cccs2)CC1 was read as FAS-TE inh -0.4, aDG glyco up 0.2, MPTP block 2.7, CR mimetic SO 116.3, Cardio protect -2.9 and SUMO Mot1 rescue -12.0.
For O=C(CSc1nc2ccc([N+](=O)[O-])cc2s1)c1ccc2ccccc2c1 the results were FAS-TE inh 0.5, aDG glyco up -0.1, MPTP block 1.6 and Cardio protect -10.6.
Cn1cc(C2CC(c3ccccc3)=NN2C(=O)c2ccccc2)c2ccccc21 (configuration not stated) was read as FAS-TE inh 31.5, aDG glyco up -0.4, MPTP block 1.9, CR mimetic SO 59.2*, Cardio protect -4.2, SUMO Mot1 rescue -3.0, CR mimetic CP 93.3 and DHE fluor count 102.6.
Screening CCN(CC)S(=O)(=O)c1ccc(N2CCCC2)c(NC(=O)Cc2c(F)cccc2Cl)c1 returned FAS-TE inh 9.1, aDG glyco up 0.4, MPTP block 0.6, CR mimetic SO 100.3, Cardio protect -8.6, SUMO Mot1 rescue 32.1, CR mimetic CP 101.6 and DHE fluor count 92.5.
Screening O=C(CN1CCN(CC(=O)Nc2ccccc2Cl)CC1)Nc1ccc(F)c(F)c1 returned FAS-TE inh 10.1, aDG glyco up 0.0, MPTP block 1.6, CR mimetic SO 43.5*, Cardio protect 2.5, SUMO Mot1 rescue 96.8, CR mimetic CP 95.5 and DHE fluor count 93.9.
Screening CCc1nnc(NC(=O)C2CCCN2C(=O)Nc2ccc(Cl)cc2)s1 (configuration not stated) returned FAS-TE inh -1.4, aDG glyco up 0.0, MPTP block 0.6, CR mimetic SO 96.3, Cardio protect 2.0 and SUMO Mot1 rescue 15.7.
